Laboratory results: PubChem BioAssay AID1159580 (chemical genetic matrix, 2015)
Among all 5,500 compounds or so, about 2,000 (36%) were called active. Not shown: some 18% with an inconclusive outcome. Cut-off read from the data, not from the text of the source: active = normalized growth mostly below about 0.91 (no sharp cut-off); inconclusive = no clear call, values can overlap the other calls; inactive = mostly above about 0.92. The list shows a part of the results.

Test: chemical genetic growth profiling, strain panel (AID 1159580);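 note: tested at 20 µM; growth read once vehicle control cultures reached saturation at 30 °C; 1 = growth at the plate median or of vehicle wells; lower values mean less growth of the strain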
Conditions: growth OD

Measured: normalized growth

COc1cc(OC)cc(OC)c1
active: S. cerevisiae deletion strains, locus YCL029C, strain bik1, hits give low values 0.743 | S. cerevisiae deletion strains, locus YDL192W, strain arf1, hits give low values 0.102 | S. cerevisiae deletion strains, locus YDR101C, strain arx1, hits give low values 0.529 | S. cerevisiae deletion strains, locus YDR318W, strain mcm21, hits give low values 0.0697 | S. cerevisiae deletion strains, locus YDR388W, hits give low values 0.0643 | S. cerevisiae deletion strains, locus YDR502C, strain sam2, hits give low values 0.159 | S. cerevisiae deletion strains, locus YER110C, hits give low values 0.305 | S. cerevisiae deletion strains, locus YGL078C, strain dbp3, hits give low values 0.299 | S. cerevisiae deletion strains, locus YGL086W, strain mad1, hits give low values 0.0586 | S. cerevisiae deletion strains, locus YGR135W, strain pre9, hits give low values 0.0735 | S. cerevisiae deletion strains, locus YGR252W, strain gcn5, hits give low values 0.24 | S. cerevisiae deletion strains, locus YHR079C, strain IRE1 (second series), hits give low values 0.598 | S. cerevisiae deletion strains, locus YHR094C, strain hxt1, hits give low values 0.147 | S. cerevisiae deletion strains, locus YHR200W, strain rpn10, hits give low values 0.124 | S. cerevisiae deletion strains, locus YIL125W, strain kgd1, hits give low values 0.263 | S. cerevisiae deletion strains, locus YIR030C, strain dcg1, hits give low values 0.317 | S. cerevisiae deletion strains, locus YJL168C, strain set2, hits give low values 0.206 | S. cerevisiae deletion strains, locus YKL085W, strain MDH1 (second series), hits give low values 0.211 | S. cerevisiae deletion strains, locus YKL085W, strain MDH1, hits give low values 0.211 | S. cerevisiae deletion strains, locus YKR001C, strain vps1, hits give low values 0.127 | S. cerevisiae deletion strains, locus YLR102C, strain apc9, hits give low values 0.106 | S. cerevisiae deletion strains, locus YLR268W, strain sec22, hits give low values 0.0897 | S. cerevisiae deletion strains, locus YLR371W, strain rom2, hits give low values 0.0926 | S. cerevisiae deletion strains, locus YLR418C, strain cdc73, hits give low values 0.104 | S. cerevisiae deletion strains, locus YML032C, strain rad52, hits give low values 0.853 | S. cerevisiae deletion strains, locus YML124C, strain tub3, hits give low values 0.181 | S. cerevisiae deletion strains, locus YMR078C, strain ctf18, hits give low values 0.231 | S. cerevisiae deletion strains, locus YMR223W, strain ubp8, hits give low values 0.0875 | S. cerevisiae deletion strains, locus YNL250W, strain rad50, hits give low values 0.725 | S. cerevisiae deletion strains, locus YNL271C, strain bni1, hits give low values 0.351 | S. cerevisiae deletion strains, locus YNL298W, strain CLA4, hits give low values 0.725 | S. cerevisiae deletion strains, locus YNL307C, strain MCK1, hits give low values 0.0671 | S. cerevisiae deletion strains, locus YOL147C, strain pex11, hits give low values 0.838 | S. cerevisiae deletion strains, locus YOR136W, strain idh2, hits give low values 0.104 | S. cerevisiae deletion strains, locus YOR184W, strain ser1, hits give low values 0.0729 | S. cerevisiae deletion strains, locus YOR316C, strain cot1, hits give low values 0.096 | S. cerevisiae deletion strains, locus YPR119W, strain clb2, hits give low values 0.169 | S. cerevisiae deletion strains, locus YPR163C, strain tif3, hits give low values 0.0751 | S. cerevisiae deletion strains, locus YPR167C, strain met16, hits give low values 0.0964 | S. cerevisiae deletion strains, strain wtn01, hits give low values 0.0632
inactive: S. cerevisiae deletion strains, locus YAL013W, strain DEP1, hits give low values 1.01 | S. cerevisiae deletion strains, locus YBR021W, strain FUR4, hits give low values 1.02 | S. cerevisiae deletion strains, locus YBR229C, strain ROT2, hits give low values 1.01 | S. cerevisiae deletion strains, locus YDL035C, strain GPR1, hits give low values 1.02 | S. cerevisiae deletion strains, locus YDL074C, strain BRE1, hits give low values 1.01 | S. cerevisiae deletion strains, locus YDL101C, strain DUN1, hits give low values 1 | S. cerevisiae deletion strains, locus YDL134C, strain PPH21, hits give low values 1 | S. cerevisiae deletion strains, locus YDL185W, strain tfp1, hits give low values 0.982 | S. cerevisiae deletion strains, locus YDR150W, strain NUM1, hits give low values 1.01 | S. cerevisiae deletion strains, locus YDR162C, strain NBP2, hits give low values 1.02 | S. cerevisiae deletion strains, locus YEL061C, strain CIN8, hits give low values 1 | S. cerevisiae deletion strains, locus YER155C, strain BEM2, hits give low values 1.01 | S. cerevisiae deletion strains, locus YER167W, strain BCK2, hits give low values 1.01 | S. cerevisiae deletion strains, locus YGL248W, strain PDE1, hits give low values 1.01 | S. cerevisiae deletion strains, locus YGR078C, strain PAC10, hits give low values 1.01 | S. cerevisiae deletion strains, locus YGR229C, strain SMI1, hits give low values 1 | S. cerevisiae deletion strains, locus YHR030C, strain SLT2, hits give low values 1.01 | S. cerevisiae deletion strains, locus YHR129C, strain ARP1, hits give low values 1.01 | S. cerevisiae deletion strains, locus YIL066C, strain RNR3, hits give low values 1.01 | S. cerevisiae deletion strains, locus YIL073C, strain SPO22, hits give low values 1 | S. cerevisiae deletion strains, locus YJL095W, strain BCK1, hits give low values 1.01 | S. cerevisiae deletion strains, locus YJL134W, strain LCB3, hits give low values 1 | S. cerevisiae deletion strains, locus YJL187C, strain SWE1 (second series), hits give low values 1.02 | S. cerevisiae deletion strains, locus YJR043C, strain POL32, hits give low values 0.994 | S. cerevisiae deletion strains, locus YJR075W, strain HOC1, hits give low values 1 | S. cerevisiae deletion strains, locus YKL009W, strain mrt4, hits give low values 0.898 | S. cerevisiae deletion strains, locus YKL068W, hits give low values 1 | S. cerevisiae deletion strains, locus YKL190W, strain CNB1, hits give low values 1.01 | S. cerevisiae deletion strains, locus YLR039C, strain RIC1, hits give low values 1.01 | S. cerevisiae deletion strains, locus YLR058C, strain SHM2, hits give low values 1.01 | S. cerevisiae deletion strains, locus YLR262C, strain YPT6, hits give low values 1.04 | S. cerevisiae deletion strains, locus YLR330W, strain CHS5, hits give low values 1 | S. cerevisiae deletion strains, locus YLR342W, strain FKS1 (second series), hits give low values 0.983 | S. cerevisiae deletion strains, locus YML016C, strain PPZ1, hits give low values 1 | S. cerevisiae deletion strains, locus YMR263W, strain SAP30, hits give low values 1.02 | S. cerevisiae deletion strains, locus YMR307W, strain GAS1, hits give low values 0.961 | S. cerevisiae deletion strains, locus YNL067W, strain RPL9B, hits give low values 1.02 | S. cerevisiae deletion strains, locus YNL128W, strain TEP1, hits give low values 1.02 | S. cerevisiae deletion strains, locus YNL153C, strain GIM3, hits give low values 1.02 | S. cerevisiae deletion strains, locus YNL233W, strain BNI4, hits give low values 1.02 | S. cerevisiae deletion strains, locus YNL322C, strain KRE1, hits give low values 1.01 | S. cerevisiae deletion strains, locus YNR052C, strain pop2, hits give low values 1 | S. cerevisiae deletion strains, locus YOL006C, strain TOP1, hits give low values 0.948 | S. cerevisiae deletion strains, locus YOR061W, strain CKA2, hits give low values 1 | S. cerevisiae deletion strains, locus YOR069W, strain VPS5, hits give low values 1 | S. cerevisiae deletion strains, locus YOR144C, strain elg1, hits give low values 0.997 | S. cerevisiae deletion strains, locus YPL055C, strain LGE1, hits give low values 1.02 | S. cerevisiae deletion strains, locus YPL241C, strain CIN2, hits give low values 1.01 | S. cerevisiae deletion strains, locus YPR141C, strain kar3, hits give low values 1.01 | S. cerevisiae strains, strain wild type, hits give low values 1.01
